Measured values taken from PubChem BioAssay (NCATS).
Results filed as inconclusive are left out. The source made the active and inactive calls. Calls come from the whole dose curve.

Experiment: Confirmatory qHTS to identify inhibitors of SARS-CoV-2 cell entry (AID 1645844); note: nearly all actives have a fitted effect of over 45% in size
Conditions: SARS-CoV-2 pseudotyped particle cell entry, luciferase; series mostly up to 57.2 µM
Procedure, shortened: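 Luminescence from a luciferase reporter, read 48 hr after pseudotyped-particle addition, gives entry signal, normalised to spike-bearing PP wells and bald PP lacking fusion protein wells. Cells are Expi293F stably expressing human ACE2, compound-pretreated 1 hr.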
Potency is the fitted concentration of half-maximal effect.

Question: For COCCOC(=O)C1=C(C)NC(C)=C(C(=O)OC/C=C/c2ccccc2)C1c1cccc([N+](=O)[O-])c1 (stereo unspecified), which Potency is on record?
Answer: 24.1 µM (active)

Question: Which Potency does the source give for O=c1[nH]c(=O)n([C@H]2C[C@H](O)[C@@H](CO)O2)cc1C(F)(F)F here?
Answer: 0.0857 µM (active)

Question: For O=C1NC2CCCCN2C12CCN(CCCN1c3ccccc3CCc3ccc(Cl)cc31)CC2 (stereo unspecified), which Potency is on record?
Answer: 15.2 µM (active)

Question: With CC(=O)c1ccc2c(c1)N(CCCN1CCC(CCO)CC1)c1ccccc1S2 as the compound, how does the Potency read?
Answer: 22.4 µM (active)

Question: For CN(C)CCOC(c1ccccc1)c1ccc(Br)cc1 (stereo unspecified), which Potency is on record?
Answer: 2.41 µM (active)

Question: Which Potency does the source give for COC(=O)[C@H]1[C@H]2C[C@@H]3c4[nH]c5cc(OC)ccc5c4CCN3C[C@H]2C[C@@H](OC(=O)/C=C/c2ccc(O)c(OC)c2)[C@@H]1OC here?
Answer: 30.4 µM (active)

Question: Which Potency does the source give for CN(C)CCCN1c2ccccc2Sc2ccccc21 here?
Answer: 27.1 µM (active)

Question: With CCCCCOc1ccccc1/C(=C\SC)n1ccnc1 as the compound, how does the Potency read?
Answer: 24.1 µM (active)

Question: For Clc1ccccc1C(c1ccccc1)(c1ccccc1)n1ccnc1, which Potency is on record?
Answer: 24.1 µM (active)

Question: With CCN(CC)CCOc1ccc(/C(=C(\Cl)c2ccccc2)c2ccccc2)cc1 as the compound, how does the Potency read?
Answer: 21.5 µM (active)

Question: Which Potency does the source give for O=C(CCCN1CCN(c2ccc(F)cc2)CC1)NC1c2ccccc2CSc2ccccc21 (stereo unspecified) here?
Answer: 1.92 µM (active)

Question: With O[C@@H](COc1cccc2ncccc12)CN1CCN(C2c3ccccc3[C@@H]3[C@H](c4ccccc42)C3(F)F)CC1 (stereo partly specified) as the compound, how does the Potency read?
Answer: 19.2 µM (active)

Question: With O=C(Nc1ccccc1)OCC(CN1CCCCC1)OC(=O)Nc1ccccc1 (stereo unspecified) as the compound, how does the Potency read?
Answer: inactive

Question: For CN(C(=O)c1c(O)c2ccccc2n(C)c1=O)c1ccccc1, which Potency is on record?
Answer: inactive

Question: For CN1CCC(=C2c3ccccc3CCc3sccc32)CC1, which Potency is on record?
Answer: 21.5 µM (active)

Question: With CC1=CC(=O)c2ccccc2C1=O as the compound, how does the Potency read?
Answer: 19.2 µM (active)

Question: With CCOC(=O)C1=C(C)NC(C)=C(C(=O)OCC)C1c1ccccc1/C=C/C(=O)OC(C)(C)C as the compound, how does the Potency read?
Answer: 0.961 µM (active)

Question: With CCCSS/C(CCO)=C(\C)N(C=O)Cc1cnc(C)nc1N as the compound, how does the Potency read?
Answer: inactive

Question: Which Potency does the source give for CCCCCCOC(=O)NC(=N)c1ccc(NCc2nc3cc(C(=O)N(CCC(=O)OCC)c4ccccn4)ccc3n2C)cc1 here?
Answer: 10.8 µM (active)

Question: Which Potency does the source give for Oc1c(Cl)cc(Cl)cc1Sc1cc(Cl)cc(Cl)c1O here?
Answer: 2.71 µM (active)

Question: For CCCOc1ccc2nc(NC(=O)OC)[nH]c2c1, which Potency is on record?
Answer: 0.764 µM (active)

Question: For CN1CCCCC1CCN1c2ccccc2Sc2ccc(S(C)=O)cc21 (stereo unspecified), which Potency is on record?
Answer: 1.08 µM (active)

Question: With CCCCC(CC)COC(=O)C(C#N)=C(c1ccccc1)c1ccccc1 (stereo unspecified) as the compound, how does the Potency read?
Answer: 27.1 µM (active)

Question: Which Potency does the source give for Oc1ccc(Cl)cc1Cc1cc(Cl)ccc1O here?
Answer: 0.0152 µM (active)

Question: Which Potency does the source give for CCCCCC(=O)O[C@]1(C(C)=O)CC[C@H]2[C@@H]3CCC4=CC(=O)CC[C@]4(C)[C@H]3CC[C@@]21C here?
Answer: 24.1 µM (active)

Question: With COC(=O)C1=C(C)NC(C)=C(C(=O)OC(C)(C)CN(C)CCC(c2ccccc2)c2ccccc2)C1c1cccc([N+](=O)[O-])c1 (stereo unspecified) as the compound, how does the Potency read?
Answer: 6.07 µM (active)
